Screening data (PubChem)
Most compounds without a hit are left out; they make up all but 2.7% or so of the library.
IDE inh: human IDE inhibitors in live cells, primary screen, fluorescence polarization, HEK cells, FAbetaB substrate | Insulin-degrading enzyme (Homo sapiens), P14735 | FAbetaB cleavage | inhibition, % at 5.59 µM | actives 0.41% (n = 320,000) | AID 434962, 2010;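 active = percent inhibition above the average of all tested compounds plus 3 SD, set per screening campaign, cut at about 16% in these data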;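 also: IDE supplied by intact live HEK cells; FP after avidin binding of uncleaved biotin substrate so inhibition keeps polarization high; 0% = DMSO wells and 100% = 60 µM reference IDE inhibitor Ii1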
Target sequence (P14735 whole entry, looked up): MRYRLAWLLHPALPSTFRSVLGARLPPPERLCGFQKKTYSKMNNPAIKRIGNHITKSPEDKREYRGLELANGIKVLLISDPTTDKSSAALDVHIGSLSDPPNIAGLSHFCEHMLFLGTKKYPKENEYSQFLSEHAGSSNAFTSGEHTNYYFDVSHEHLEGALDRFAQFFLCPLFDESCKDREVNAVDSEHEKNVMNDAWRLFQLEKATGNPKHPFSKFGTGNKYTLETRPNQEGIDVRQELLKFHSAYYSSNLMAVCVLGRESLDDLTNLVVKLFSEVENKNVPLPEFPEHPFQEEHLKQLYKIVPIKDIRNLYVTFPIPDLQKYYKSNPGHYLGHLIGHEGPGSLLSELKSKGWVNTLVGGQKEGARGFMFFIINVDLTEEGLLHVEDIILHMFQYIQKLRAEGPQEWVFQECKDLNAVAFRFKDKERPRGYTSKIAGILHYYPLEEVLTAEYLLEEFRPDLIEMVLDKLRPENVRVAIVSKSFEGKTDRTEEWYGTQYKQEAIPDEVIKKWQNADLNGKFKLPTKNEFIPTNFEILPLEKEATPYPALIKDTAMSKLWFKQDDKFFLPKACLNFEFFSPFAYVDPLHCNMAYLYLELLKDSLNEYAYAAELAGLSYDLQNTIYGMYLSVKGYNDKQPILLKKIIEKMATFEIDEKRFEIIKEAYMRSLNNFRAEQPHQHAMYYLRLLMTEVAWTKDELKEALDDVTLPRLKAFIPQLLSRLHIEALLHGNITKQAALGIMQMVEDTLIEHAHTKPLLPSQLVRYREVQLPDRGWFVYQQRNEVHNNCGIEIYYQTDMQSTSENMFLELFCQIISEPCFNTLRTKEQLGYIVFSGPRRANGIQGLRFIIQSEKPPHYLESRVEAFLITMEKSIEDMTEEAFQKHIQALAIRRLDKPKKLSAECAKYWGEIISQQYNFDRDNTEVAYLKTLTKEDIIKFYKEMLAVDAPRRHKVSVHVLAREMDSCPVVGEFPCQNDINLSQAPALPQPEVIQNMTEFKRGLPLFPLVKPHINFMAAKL
TMEM16A act: TMEM16A chloride channel activators or potentiators, primary screen, cell-based, HTS. B-score at 10 µM. Anoctamin-1 (Mus musculus), Q8BHY3. HEK293 TMEM16A/YFP-H148Q/I152L, iodide quench fluorescence; stronger effect = lower value. actives 0.3% (n = 340,000);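 active = fluorescence-ratio B-score plate-corrected deviation score at least 3 library SD below zero, with starting fluorescence score within 5 deviations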;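 also: channel opened by trigger with iodide after compound preincubation; score built on the fluorescence ratio of max minus min over baseline; more negative score means more quench and so TMEM16A activation or potentiation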
CHT block: inhibitors of human choline transporter CHT; B-score at 10 µM; CHT-expressing cells, membrane potential dye, choline response; stronger effect = lower value; High affinity choline transporter 1 (Homo sapiens), Q9GZV3; actives 0.86% (n = 310,000); AID 488975, 2010;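 active = B-score over 3 SD under the library average, and starting fluorescence ratio not unusually high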;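 also: choline stimulus applied at its EC90 after an EC20 pre-addition; B-score computed on integrated fluorescence ratio after choline addition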
CHT allo act: CHT positive allosteric modulators, primary screen, cell-based, membrane potential dye, choline EC20; High affinity choline transporter 1 (Homo sapiens), Q9GZV3; CHT-expressing cells; stronger effect = higher value; LV-AA mutant CHT in HEK293 cells; B-score at 10 µM; actives 0.49% (n = 310,000);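 active = initial fluorescence not abnormally high and integrated response B-score, plate-corrected, over 3 SD above library mean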
IDE act: human IDE activators in live cells, primary screen, fluorescence polarization, HEK cells, FAbeta-B substrate. FAbeta-B cleavage; 0% vehicle, 100% cell-free pure enzyme wells. activation, % at 5.96 µM. actives 0.073% (n = 340,000). Insulin-degrading enzyme (Homo sapiens), P14735;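 active = activation above the mean of all tested compounds plus 3 SD, set per screening campaign, cut at about 17% in these data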
TMEM16A inh: TMEM16A chloride channel inhibitors, primary screen, cell-based, HTS; HEK293 TMEM16A/YFP iodide influx fluorescence, ionomycin; normalized B-score (activity score, 25-100; higher = stronger inhibition) at 10 µM; actives 1.2% (n = 310,000); AID 588511, 2011;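 active = ratio plate-corrected score three or more library SD toward inhibition, starting fluorescence score within five deviations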;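 also: score derived from kinetic fluorescence span divided by baseline fluorescence per well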
IDE cell inh cf: human IDE inhibitors in live cells, confirmation, fluorescence polarization, HEK cells, FAbetaB substrate; shares compounds with IDE inh; FAbetaB cleavage; inhibition, % at 5.59 µM; actives 51% (n = 1,200); AID 435028, 2010;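 active = mean inhibition across triplicate wells above the cutoff set by the earlier primary insulin-degrading enzyme screen, cut at about 16% in these data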;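 also: 0% = DMSO wells and 100% = 60 µM reference IDE inhibitor Ii1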
HEK cytotox: cytotoxicity in HEK cells, cytotoxicity control for IDE inhibitor project, cell-based, luminescence; shares compounds with IDE inh; HEK293 cytotoxicity, ATP luminescence; inhibition, % at 5.59 µM; actives 28% (n = 1,200); in the data active = inhibition above about 22%;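 also: 0% = vehicle wells and 100% = reference cytotoxic drug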
The depositor's hits bear a star; i = inactive; / = no result shown.

SMILES	IDE inh	TMEM16A act	CHT block	CHT allo act	IDE act	TMEM16A inh	others
O=C1C(Cl)=CC(=Nc2ccc(O)cc2)C=C1Cl	-5	i	/	/	3	/
COc1ccc(-n2c(C)nc3ccccc3c2=O)c([N+](=O)[O-])c1	5	i	i	i	2	i
CN1CCN(c2ccc([N+](=O)[O-])c(N)c2)CC1	1	i	i	i	3	i
CSc1ccc(C(=O)C2CCCN(Cc3cnc(SC)nc3)C2)cc1 (stereo not drawn)	-3	i	i	i	3	25*
Cn1c(O)c(/C=C2\C=Nc3ccccc32)c(=O)n(C)c1=O	1	-4.8*	i	i	-10	i
CC1CN1P1(=O)OCC(C)([N+](=O)[O-])CO1 (stereo not drawn)	/	i	/	/	7	/
O=C(O)C1C2c3ccccc3C(O)C1(C(=O)O)c1ccccc12 (stereo not drawn)	/	i	/	/	1	/
COc1ccc(-n2c(/C=C/c3ccc(O)c(OC)c3)nc3ccccc3c2=O)cc1	34*	i	i	i	-43	i	IDE cell inh cf=102*;HEK cytotox=26*
C=CCn1c(O)c(/C=C/C=Nc2ccccc2)c(=O)[nH]c1=O	18*	i	i	i	-1	i	IDE cell inh cf=11;HEK cytotox=6
CCC1C=CC=CC[C@H](C)[C@@H](O)[C@](C)(O)C(=O)[C@@H](C)[C@H](O)[C@@H](C)C(=O)[C@H](C)[C@@H](O)[C@H](C)C=CC(=O)OC2[C@@H](C)C(CC1)OC1(CC[C@@H](C)C(C[C@H](C)O)O1)[C@@H]2C (stereo partly drawn)	0	/	i	i	/	25*
CCOC(=O)c1c(C)n(Cc2ccccc2)c2ccc(OCC(O)CNC(C)(C)C)cc12 (stereo not drawn)	38*	i	i	i	-19	i	IDE cell inh cf=19*;HEK cytotox=18
C[CH2][Hg][S]c1ccccc1C(=O)O	53*	i	i	i	-50	i	IDE cell inh cf=21*;HEK cytotox=122*
N#CC(C#N)=NNc1ccc(-n2ccc(C(F)(F)F)n2)cc1	1	-4.6*	i	i	1	100*
CN1CCN(c2ccc([N+](=O)[O-])c(NCc3ccco3)c2)CC1	3	i	i	i	6	i
COc1ccc(-[n+]2c(-c3ccccc3)cc(-c3ccccc3)cc2-c2ccccc2)cc1	6	/	i	i	/	100*
CCOc1cc2c(cc1OCC)-n1cccc1C(c1ccc(C)cc1C)NC2 (stereo not drawn)	2	i	i	i	5	i
CC(C)COC(=O)c1ccccc1C(=O)OCC(C)C	-5	i	i	i	1	i
Cc1cc(Cl)ccc1OCC(=O)N1CCN(C)CC1	2	i	i	i	6	i
O=C(NC(Oc1ccccc1)C(Cl)(Cl)Cl)c1ccccc1 (stereo not drawn)	1	i	i	i	1	i
CC(C)(C)c1cc([N+](=O)[O-])cc(C(C)(C)C)c1O	3	/	i	i	/	100*
NC(N)=N/N=C/c1cn(-c2ccccc2)nc1-c1cccs1	-5	i	i	i	4	100*
CN1CCN(c2ccc([N+](=O)[O-])c3cccnc23)CC1	6	i	i	7.1*	1	i
CCC1(O)CCC2C3CCC4=CC(=O)CCC4C3CCC21CC (stereo not drawn)	/	-4.8*	/	/	0	/
CCN1/C(=C\C=C\C2=[N+](CC)c3ccccc3C2(C)C)C(C)(C)c2ccccc21	82*	i	i	i	-95	i	IDE cell inh cf=173*;HEK cytotox=120*
Cc1ccc(-n2c(O)c(/C=C/C=Nc3ccccc3)c(=O)[nH]c2=O)cc1	21*	i	i	i	-29	i	IDE cell inh cf=30*;HEK cytotox=3
SMILES	IDE inh	TMEM16A act	CHT block	CHT allo act	IDE act	TMEM16A inh	others
CN1C(=O)NC(=O)C(N=Nc2ccc(Cl)cc2)C1=O (stereo not drawn)	/	i	/	/	5	/
CCN(CC)c1ccc(C=C2C(=O)N(C)C(=S)N(C)C2=O)o1	12	i	i	i	-15	i
CCN(CC)c1ccc(/C=C2\C(=O)NC(=S)N(c3ccc(OC)cc3OC)C2=O)o1	33*	i	i	i	-33	i	IDE cell inh cf=36*;HEK cytotox=4
N/C(=N\[N+](=O)[O-])N1CCN(C(=O)c2ccccn2)CC1	-5	i	i	i	3	i
Cc1cnc(-n2c(=S)[nH]c3ccccc3c2=O)s1	-4	i	/	/	4	/
Brc1ccc(Oc2ccc(Br)cc2Br)c(Br)c1	-1	i	/	/	5	/
O=C1NC(=O)N(c2cccc(Cl)c2)C(=O)/C1=C\c1ccc(Sc2nc3ccccc3[nH]2)o1	26*	i	i	i	-33	i	IDE cell inh cf=15;HEK cytotox=10
CN[C@@H]1C[C@@H](c2ccc(Cl)c(Cl)c2)c2ccccc21	-3	/	i	i	/	25*
OCC1CO1 (stereo not drawn)	4	i	/	/	8	/
O=C(O)c1cc[c]([Hg][Cl])cc1	96*	i	-6.1*	i	-61	i
Cc1ccccc1CN1Cc2cnnn2-c2ccccc2C1C#N (stereo not drawn)	/	/	/	/	-13	/
O=c1[nH]c(=O)n(Cc2ccccc2)c(O)c1/C=N/NCCO	16*	i	i	i	/	i	IDE cell inh cf=2;HEK cytotox=6
CC(=O)OC(C)(C)/C=C/C(=O)C(C)(O)C1[C@H](O)C[C@@]2(C)C3CC=C4C(CC[C@@H](O)C4(C)C)[C@]3(CO)C(=O)C[C@]12C (stereo partly drawn)	2	i	i	8.7*	0	i
